Measured values from PubChem BioAssay (NCI).
Where “and” joins values, the source holds several entries; their conditions need not be identical. Equal entries are not always repeated. This is part of a sample that, as a whole, favours compounds with a hit. Of some 83,000 tested, about 20% had one in any assay.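 Treatment: one concentration, 48 hours, 96-well format. Scoring: percent growth, with anything below 10 considered active.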 Values without a mark were called inactive. Calls of active or inactive are those of the source.

Legend:
Test in all cases: NCI-60 one-dose screen, 48 h (100 = growth as untreated, 0 = no growth, -100 = all killed)
Conditions in all cases: 10 µM unless noted
[1] = system: SK-MEL-2 melanoma
[2] = system: EKVX NSCLC
[3] = system: SN12C renal
[4] = system: UO-31 renal
[5] = system: TK-10 renal
[6] = system: ACHN renal
[7] = system: CAKI-1 renal
[8] = system: CCRF-CEM leukemia
[9] = system: MOLT-4 leukemia
[10] = system: SR leukemia
[11] = system: RPMI-8226 leukemia
[12] = system: OVCAR-5 ovarian
[13] = system: SK-OV-3 ovarian
[14] = system: IGROV1 ovarian
[15] = system: OVCAR-3 ovarian
[16] = system: NCI/ADR-RES ovarian
[17] = system: OVCAR-8 ovarian
[18] = system: HS 578T breast
[19] = system: A498 renal
[20] = system: OVCAR-4 ovarian

Row | SMILES | growth [1] | growth [2] | growth [3] | growth [4] | growth [5] | growth [6] | growth [7] | growth [8] | growth [9] | growth [10] | growth [11] | growth [12] | growth [13] | growth [14] | growth [15] | growth [16] | growth [17] | growth [18] | growth [19] | growth [20]
1 | CCC(CC)COC(=O)c1ccc(O)c(O)c1 | 85.6% | 93.7% | 45.8% | 26.3% | 82.5% | 72.5% | 40.6% | 15.2% | 30.3% | 18.6% | 35.1% | 91.3% | 67% | 37.5% | 78.1% | 57.8% |  |  |  | 
2 | Oc1ccc(/C=N/NC(=S)Nc2ccccc2)nc1 | 11.8% | 32.6% | 20.2% | -2.11% (active) | 31.2% | 12.3% | 7.96% (active) | 6.28% (active) | -35.2% (active) | -22.7% (active) | 6.99% (active) | 34.1% | 18.9% | 23.2% | 20% | 3.65% (active) | 15.2% | 88.5% |  | 
3 | CC1(C)CC([P+](c2ccccc2)(c2ccccc2)c2ccccc2)=NN1 | -19.2% (active) | 67.4% | 30.4% | 67.8% | 56.4% | 88.1% | 90.1% | 41.3% | 21% |  | 16.2% |  | 33.2% | -22.8% (active) |  | 105% |  | 72.1% | 92% | 17.9%
4 | COC(=O)[C@@]12OC[C@]34[C@H]([C@@H](O)[C@@H]1O)[C@@]1(C)[C@H](O)C(=O)C=C(C)[C@@H]1C[C@H]3OC(=O)C(OC(C)=O)[C@@H]24 (stereo partly drawn) | -49.5% (active) | -43.6% (active) | -17.5% (active) | -35.1% (active) | -32.7% (active) | -39.2% (active) | -35.9% (active) |  | -41.6% (active) | -43% (active) | -69.8% (active) |  | -9.46% (active) | -58% (active) | -48.4% (active) | 16% | -18.6% (active) |  | -49.4% (active) | 3.68% (active)
5 | Cc1cc(C(C)(CC(C)C)c2ccc(O)c(C)c2)ccc1O | 104% | 89.5% | 85.6% | 84.6% | 141% | 83.3% | 73.3% | 92% | 80.8% |  | 86.3% |  | 97% | 103% | 106% | 105% | 91.2% |  | 101% | 94.8%
6 | CCCCCCC(C)c1ccccc1O (stereo not drawn) (tested in a mixture with another compound) | 123% | 110% | 106% | 99.1% | 119% | 110% | 90.1% | 99.1% | 102% |  | 95.6% |  |  | 111% | 111% | 98.6% | 110% | 101% |  | 
7 | O=C(/C=C\c1cc(Br)ccc1O)/C=C/c1cc(Br)ccc1O | -63.1% (active) | 8.88% (active) | -55.4% (active) | -72.9% (active) | -20% (active) | -59.8% (active) | -2.63% (active) |  | 0.164% (active) | 1.17% (active) | 0.234% (active) |  | 18.9% | -16.9% (active) | -81.5% (active) | 7.59% (active) | 3.86% (active) | 37.8% | -70.1% (active) | 
8 | CCCCCCCCCCCCCCCC[N+](C)(CCO)Cc1cnc[nH]1 (stereo not drawn) | -78.5% (active) | 38.1% | -4.78% (active) | 27.6% | -35.1% (active) | 3.11% (active) | 40.9% |  | -77.2% (active) |  | -58.3% (active) | -13.7% (active) | -21% (active) | -54.5% (active) | -36.9% (active) | 94.5% | -4.26% (active) | -19.4% (active) | -5.4% (active) | -1.06% (active)
9 | CN(Cc1cnc2nc(N)nc(N)c2n1)c1ccc(C(=O)NC(CCC(=O)O)C(=O)O)cc1 (stereo not drawn) | 79.6% | 70.9% | 26.9% | 9.25% (active) | 58.8% | 26.8% | 22.2% | 28.8% | 24.4% |  | 37.3% |  |  | 31.2% | 37.8% | 26.7% | 24% | 76.6% | 35.4% | 61.3%
10 | S=C(N/N=C/c1ccccn1)Nc1ccccn1 | -5.58% (active) | 41.4% | 33.7% | 13% | 31.4% | 15.9% | 13.2% | -14.8% (active) | -27.6% (active) |  | -2.91% (active) | 49.2% |  | 27% | -0.151% (active) | 7.98% (active) |  | 97.4% |  | 
11 | COc1ccc2nc3cc(Cl)ccc3c(NCCNc3c4ccc(Cl)cc4nc4ccc(OC)cc34)c2c1 | -73.1% (active) |  | -89.6% (active) | -90.3% (active) | -92.7% (active) | -94.7% (active) | -79.8% (active) | -10.9% (active) | -76% (active) | -29.8% (active) | -34.5% (active) | -90.1% (active) | -95.6% (active) | -78.9% (active) | -92.5% (active) | -53.5% (active) | -65.4% (active) | -34.9% (active) | 22.2% | -43.6% (active)
12 | NC(=S)N/N=C\c1nccc2c(C(F)(F)C(F)(F)C(F)(F)F)cccc12 | 7.18% (active) | 11.8% | 15.6% | -31.9% (active) | 11.9% | -0.888% (active) | -5.07% (active) | -8.14% (active) | -30.9% (active) | -29.4% (active) | -11% (active) | 42.3% | -21.8% (active) | 5.98% (active) | 4.2% (active) | -11.6% (active) | -0.116% (active) | 50.7% |  | 
13 | CC1SC(=S)N(c2ccc(Cl)cc2)C1=O (stereo not drawn) | 98.2% | 87.8% and 89.7% | 93% and 85.6% | 78.9% and 73.9% | 103% and 114% | 86.8% and 73.4% | 109% and 82.2% | 113% and 94.8% | 83.6% and 86.9% |  | 94.8% and 79.6% |  |  | 128% and 92.5% | 93.3% and 97.7% | 103% | 101% | 161% and 132% | 143% and 122% | 97.5% and 91.3%
14 | Cc1ccnc(NC(c2ccccc2)c2ccc3cccnc3c2O)c1 (stereo not drawn) | 50.4% | 33.5% | 38.8% | 14.8% | 58.3% | 28.5% | 14.7% | 16.4% | 18% |  | 51.5% |  | 57.5% | 36.5% | 19.5% | 22.4% | 28.1% | 66.9% | 77.3% | 20.6%
15 | O=C(CC1(O)C(=O)Nc2c(Cl)ccc(Cl)c21)c1ccc(Cl)cc1Cl (stereo not drawn) | 98.9% | 85.2% | 104% | 86.2% | 105% | 107% | 93.8% | 112% | 106% |  | 99.9% |  | 84.9% | 97.6% | 106% | 106% | 107% | 94% | 79.7% | 87.9%
16 | Nc1ccc(SSc2ccc(N)cc2)cc1 | 91.6% | 106% | 101% | 73.6% | 111% | 93.5% | 98.5% | 106% | 96.1% |  | 102% | 101% | 114% | 108% | 114% | 97.5% |  | 109% | 103% | 
